An excerpt weighted towards active compounds, which were near 5.5% of everything screened.
RORg inh – blocks mouse ROR gamma transcriptional activity. P51450. Drosophila S2 Gal4-RORgamma UAS-luciferase reporter, 20 h. Potency, µM (doses to about 53.6 µM), most hits filed as inhibitors. 310,000 compounds, 5.4% hits. AID 2551; also: nearly all actives have a fitted effect of over 60% in size
Target sequence (P51450 whole entry, looked up, the tested form may be a part): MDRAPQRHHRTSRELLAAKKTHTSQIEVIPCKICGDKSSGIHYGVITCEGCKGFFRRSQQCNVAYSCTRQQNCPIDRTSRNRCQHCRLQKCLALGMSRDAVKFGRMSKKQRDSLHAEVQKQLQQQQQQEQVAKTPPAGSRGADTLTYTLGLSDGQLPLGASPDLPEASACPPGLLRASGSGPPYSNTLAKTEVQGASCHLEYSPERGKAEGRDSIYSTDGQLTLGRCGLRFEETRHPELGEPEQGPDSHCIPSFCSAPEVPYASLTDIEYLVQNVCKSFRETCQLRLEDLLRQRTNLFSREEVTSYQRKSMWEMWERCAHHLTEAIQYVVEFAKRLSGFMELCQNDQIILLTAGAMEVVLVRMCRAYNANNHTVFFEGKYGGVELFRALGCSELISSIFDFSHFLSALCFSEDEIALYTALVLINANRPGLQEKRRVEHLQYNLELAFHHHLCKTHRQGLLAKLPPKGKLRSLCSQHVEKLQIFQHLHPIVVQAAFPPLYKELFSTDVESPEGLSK
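Compounds are pin-transferred onto Drosophila Schneider cells expressing a copper-inducible Gal4–ROR gamma transactivation domain fusion. After 1 hr, copper sulfate is added to 700 uM final; luciferase is read 20 hr later.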
BCR signal inh – chronic active BCR signaling inhibition | Potency, µM (series often up to 46.1 µM), actives largely listed as inhibitors | 340,000 compounds, 0.05% hits | ABC-DLBCL IkBa-CBG/CBR reporter, luminescence ratio, 4 h | AID 493014; active = well fitted inhibition curve with a large enough effect in the signal ratio, with a control signal flat, not every such curve was filed as active; inconclusive = small, poorly fitted or top-dose-only effect, or effect the other way, or a change in a side signal; the % refers to the signal ratio
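TMD8 ABC-DLBCL cells carrying doxycycline-inducible green luciferase fused to IkappaBalpha plus unfused red luciferase were exposed to compounds (up to 46 uM) for 4 hrs at 37C. Activity came from the overlap-corrected green/red luminescence ratio.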
Integrin act MD – activates integrin-mediated alleviation for muscular dystrophy; alpha7betagal myoblasts, beta-gal FDG fluorescence, 48 h; Potency, µM (titrated, usually from 38.3 µM), hits mostly activators; 350,000 compounds, 0.064% hits; also: nearly all actives have a fitted effect of over 60% in size
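alpha7betagal+/- myoblasts (passage 13, 250/well) treated 48 h at 37C with compounds at 1:260 dilution of DMSO stock. Lysed, then beta-galactosidase activity read as FDG fluorescence (ex 480/em 540) after 30 min, with pre-read for autofluorescence.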
Mito fusion yeast – mitochondrial division inhibition or fusion activation | 320,000 compounds, 0.23% hits | AID 485298 | Potency, µM (series often up to 46.1 µM), hits mostly activators | S. cerevisiae fusion-defective mutant growth rescue, CellTiterGlo 48 h; also: nearly all actives have a fitted effect of over 45% in size
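S. cerevisiae fusion-defective temperature-sensitive mutants (e.g. fzo1-1, mgm1-5) grown 48 h at 37C in YPEG (ethanol/glycerol non-fermentable) medium with 23 nl compound per well; growth rescue read as CellTiterGlo luminescence.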
uPA surface inh – inhibitors of cell surface uPA generation | cell surface uPA generation assay, qHTS | Potency, µM (top dose mostly 38.3 µM), usual class: inhibitors | 330,000 compounds, 0.31% hits | AID 540303; active = well fitted inhibition curve with a large enough effect; inconclusive = small, poorly fitted or top-dose-only effect; inactive = no such curve, though single readings can be large or run the other way; tested in mouse RAW 264.7 cells; also: nearly all actives have a fitted effect of over 55% in size
VP16 counter – counter-screen for ROR gamma inhibitors: Gal4-VP16 reporter; Potency, µM (titrated, usually from 53.6 µM), usual class: inhibitors; 310,000 compounds, 3.5% hits; Drosophila S2 Gal4-VP16 UAS-luciferase, luminescence, 20 h;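 also: Gal4-VP16 expression switched on by copper sulfate through the metallothionein promoter; nearly all actives have a fitted effect of over 50% in size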
A number is an active result; n = inactive; u = inconclusive; x = no result given; [ ] = dose if it differs, or a comment. Unless noted, calls follow the shape of the dose curve; as a rule, active = well fitted curve in the direction sought with a large enough effect; inconclusive = small, poorly fitted or top-dose-only effect, or another doubt; inactive = no such curve, though single readings can be large; an effect the other way counts as inactive or inconclusive.

SMILES	RORg inh	BCR signal inh	Integrin act MD	Mito fusion yeast	uPA surface inh	VP16 counter
CCc1nonc1NC(=O)COc1cc(C)c(Cl)c(C)c1	n	n	n	11µM	n	n
O=C(NCc1ccc(F)cc1)C(=O)Nc1nc(C23CC4CC(CC(C4)C2)C3)cs1	5.62µM	n	n	n	n	3.98µM
CN(C)C1CCN(CCCOc2ccc(-c3ccc(C#N)cc3)cc2)C1 (stereo not given)	n	x	x	x	x	n
CCCCNC(=S)NC(=O)c1ccc(Cl)cc1Cl	16µM	n	n[1.53 µM]	n	n	u
Cc1ccsc1/C=N/Nc1nc2ccccc2s1	0.56µM	u	n	n	n	0.89µM
c1ccc(N/N=C(\Cc2ncc[nH]2)c2ccccc2)cc1	u	n	n	n	x	n
COc1cccc(OC)c1C(=O)Nc1nc2cc3c(cc2s1)OCO3	n	n	n	n	n	n
CC(=O)Nc1cccc(Oc2nc(-c3ccccn3)nc3ccccc23)c1	5.6µM	u	n	n	n	u
COC(=O)CC1C(=O)NCCN1C(=S)NC(=O)CCc1ccccc1 (stereo not given)	n	n	n	n	n	n
CCOC(=O)c1csc(N/N=C2\CCc3ccccc32)n1	10µM	u	n	n	n	u
Cc1ccc(C)c(NC(=O)c2ccc3ccccc3n2)c1	n	n	n	n	n	n
CN1CCN(C(=O)CCN2C(=O)/C(=C/c3cccc(Br)c3)SC2=S)CC1	15.8µM	n	n	n	n	n
Cc1nc(SC(C(N)=O)c2ccccc2)c(C#N)c(C)c1C (stereo not given)	n	n	n	n	n	n
Cc1ccc(C(=O)COC(=O)c2ccc3c(c2)C(=O)N(c2cccc4ncccc24)C3=O)cc1C	u	n	n[7.66 µM]	n	n	16µM
Cc1nn(-c2ccccn2)c(N)c1N=O	11µM	u	u	n	n	u
COc1ccccc1OCc1nc2ccccc2n1Cc1ccccc1	x	n	x	x	x	x
Clc1ccccc1-c1ccc2ncnc(NCc3ccc4c(c3)OCO4)c2c1	x	u	x	u	n	x
Cc1ccc(C)c(NC(=S)N(CCc2ccncc2)C(C)C)c1	11µM	n	n	n	n	n
C=C(C)COc1ccc(-c2n[nH]c(C)c2-c2ccc(Br)cc2)c(O)c1	3.2µM	u	n	n	u	4.5µM
CCCN1C(=O)c2ccc(C(=O)Nc3cc(C)on3)cc2C1=O	n	n	n	n	n	n[0.365 µM]
Cc1cc(=O)[nH]c(N/N=C2/CCCC/C2=C\c2ccccc2)n1	6.3µM	n	n	n	n	18µM
O=C(Nc1cc(Sc2ccccn2)cc([N+](=O)[O-])c1)c1cccc(F)c1	u	u	n	18µM	n	n
CCc1sc(C(=O)Nc2ccc(NC(C)=O)cc2)cc1C	u	n	n	n	n	n
Cc1ccc(C)c(NNC(N)=S)c1	u	n	n	n	n	17.8µM
Oc1c(N=NC(=S)Nc2ccccc2F)c2ccccc2n1Cc1ccccc1	2.8µM	u	n	n	u	3.5µM
SMILES	RORg inh	BCR signal inh	Integrin act MD	Mito fusion yeast	uPA surface inh	VP16 counter
CC(C)CNC(=O)C(=O)NC1CCCC1	x	x	n	x	n	x
O=C(NC(=S)Nc1cccnc1)c1cccs1	10µM	n	n	n	n	n
CCc1ccc(-n2c(Cc3ccccc3)n[nH]c2=S)cc1	2µM	n	n	n	n	u
CCC(C)c1ccc(C(C)NC(=S)NCc2ccc(F)cc2)cc1 (stereo not given)	2.82µM	u	n	n	n	5.01µM
C=CCn1c(O)c(N=NC(=S)Nc2cccc(C)c2)c2ccccc21	0.25µM	u	n	n	n	0.45µM
CCC1=Nc2cc(C(=O)NCc3ccco3)ccc2Sc2ccccc21	n[10 µM]	u	n	u	3.2µM	n
CCOC(=O)c1cccc(NC(=O)CSc2nncn2-c2ccccn2)c1	n	n	n	n	n	n
CCOC(=O)c1cnc2ccc(OCC)cc2c1NCc1cccnc1	n	u	n	n	n	n
CN(CCC#N)c1ccc(C=C(C#N)c2ccc(Br)cc2)cc1	x	x	n	x	x	x
CN(C)Cc1ccccc1Sc1cccc2ccccc12	10µM	n	n	n	n	14µM
Cc1cccc(NC(=O)c2nc[nH]c2C(=O)N[C@@H](CC(C)C)C(=O)OCc2ccccc2)c1	3.5µM	n	n	n	n	10µM
O=C(c1cccc(Cl)c1)N1CCCc2ccccc21	n[1.91 µM]	n	n	n	n	n
Cc1ccc2sc(NNC(=O)C3COc4ccccc4O3)nc2c1C (stereo not given)	2µM	n	n	n	n	8.9µM
CCOC(=O)c1ccc(CN(Cc2ccccc2C)S(=O)(=O)c2ccc(F)c(C)c2)cc1	x	n	x	x	x	x
O=C(N/N=C/c1ccccn1)c1ccc(Br)o1	13µM	n	n	n	n	u
COc1ccc(-n2cc(-c3ccc(OC)c(OC)c3)[nH]c2=S)cc1	2µM	n	n	n	n	10µM
CCOC(=O)C1(N(CC)CC)Sc2cc(C)ccc2NC1=O (stereo not given)	n	u	n	n	n	u
CCCCCCCCCCCCCC/C(C(=O)O)=C(\C)C(=O)O	n	x	x	x	x	n
N#Cc1ccccc1-c1ccc2ncnc(NCc3cccs3)c2c1	u	x	x	x	x	n
COCCN(CCOC)c1nc(C)nc2c1nc(-c1ccccc1)n2CCN(C)C	n	x	x	x	x	n
O=C(c1cc(Cl)ccc1Cl)N1CCN(c2ccccn2)CC1	n	u	n	n	n	n
C[C@H](NC(=O)CNC(=O)[C@@H](NC(=O)[C@H](Cc1ccccc1)NC(=O)CNC(=O)CNC[C@@H](N)Cc1ccccc1)[C@@H](C)O)C(=O)N[C@@H](CCCN=C(N)N)C(=O)N[C@@H](CCCCN)C(=O)N[C@@H](CO)C(=O)N[C@@H](C)C(=O)N[C@@H](CCCN=C(N)N)C(=O)N[C@@H](CCCCN)C(N)=O	n	x	x	x	x	n
Cc1ccc(-c2cn(-c3ccccc3)c3[n+]2CCCS3)cc1	n	n	u	n	u	11.2µM
CC(=O)NC(=S)Nc1ccccc1N1CCCCC1	2.5µM	n	n	n	n	7.1µM
COC(=O)c1c(NC(=O)c2ccc(S(=O)(=O)N(C)C3CCCCC3)cc2)sc2c1CCN(C)C2	x	n	x	x	x	x
O=C(O)c1ccccc1NC(c1ccccc1)c1ccc2cccnc2c1O (stereo not given)	x	x	n	x	n	x

Screens (PubChem)
